In the library only some 3.5% were active in any assay of this set; here they are far more common.
MITF primary: MITF inhibitors, primary screen, biochemical, AlphaScreen, human; inhibition, % at 2.6 µM; AID 1259374, 2018; 0.91% of 650,000 active; AlphaScreen MITF homodimerization, bead proximity signal; Microphthalmia-associated transcription factor (Homo sapiens), O75030; in the data active = inhibition above about 50%;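 note: 0% = vehicle wells with protein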
TEAD-YAP inh: TEAD-YAP interaction inhibition, primary screen, TEAD-YAP interaction inhibitor project, luminescence, HEK-TIYL cells; TEAD-Gal4/YAP UAS-luciferase luminescence; inhibition, % at 9.12 µM; 1.4% of 640,000 active; AID 1259422, 2018; in the data active = inhibition above about 32%;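 note: 0% = median of test compound wells and 100% = reference inhibitor wells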
GPR151 ag: activators of human GPR151, primary screen, cell-based, PathHunter beta-arrestin, luminescence | AID 1508602, 2020 | PathHunter beta-arrestin GPR151 cells | G-protein coupled receptor 151 (Homo sapiens), Q8TDV0 | 1% of 650,000 active | activation, % at 11.2 µM; in the data active = activation above about 4.9%;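 note: 0% = median of compound wells and 100% = cells with positive control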
FBW7 activator: FBW7 E3 ligase activators, primary screen, biochemical, AlphaScreen, human; F-box/WD repeat-containing protein 7 (Homo sapiens), Q969H0; AlphaScreen FBW7–phospho-cyclin E peptide binding, activator screen; normalized activity (activation), % at 26.1 µM; 0.13% of 650,000 active; AID 1259310, 2017; in the data active = normalized activity above about 1.9%;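 note: purified mutant Fbw7 with reduced substrate affinity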
Target sequence (Q969H0 whole entry, looked up): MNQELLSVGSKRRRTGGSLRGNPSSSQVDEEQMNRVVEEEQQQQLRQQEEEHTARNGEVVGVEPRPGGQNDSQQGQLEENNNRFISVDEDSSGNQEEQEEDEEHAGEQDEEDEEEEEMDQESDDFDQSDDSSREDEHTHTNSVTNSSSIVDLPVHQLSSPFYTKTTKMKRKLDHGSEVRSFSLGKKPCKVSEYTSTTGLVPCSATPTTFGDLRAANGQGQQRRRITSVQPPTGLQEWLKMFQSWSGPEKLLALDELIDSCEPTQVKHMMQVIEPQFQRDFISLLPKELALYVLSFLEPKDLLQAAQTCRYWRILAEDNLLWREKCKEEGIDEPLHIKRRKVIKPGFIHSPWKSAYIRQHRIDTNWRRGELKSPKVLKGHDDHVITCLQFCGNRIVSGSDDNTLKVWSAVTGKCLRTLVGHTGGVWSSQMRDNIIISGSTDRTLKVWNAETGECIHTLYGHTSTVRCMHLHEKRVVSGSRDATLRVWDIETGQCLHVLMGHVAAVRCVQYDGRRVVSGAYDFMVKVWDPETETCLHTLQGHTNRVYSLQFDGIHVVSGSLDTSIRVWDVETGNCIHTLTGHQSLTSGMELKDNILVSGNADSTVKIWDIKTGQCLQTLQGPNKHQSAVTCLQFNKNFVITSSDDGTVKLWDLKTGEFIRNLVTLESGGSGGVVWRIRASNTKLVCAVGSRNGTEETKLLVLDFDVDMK
MITF inh conf: MITF inhibitors, retest of hits, confirmation, biochemical, AlphaScreen, triplicate; AlphaScreen MITF homodimerization, biotin/His-MITF beads; shares compounds with MITF primary; AID 1259372, 2018; inhibition, % at 2.6 µM; 16% of 4,700 active;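 active = inhibition above a cutoff derived from the DMSO control wells, cut at about 28% in these data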;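 note: 0% = MITF dimer wells with DMSO only; inhibitors lower the bead chemiluminescence by keeping MITF from dimerizing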
AS interf DR: AlphaScreen optical interference compounds, dose response, counter-screen, biochemical, HTS. AID 1259373, 2018. shares compounds with MITF primary. AlphaScreen optical interference counterscreen, cell-free. 6% of 480 active. IC50, µM; call rule not given here
AS interf ctr: AlphaScreen optical interference compounds, counter-screen for MITF inhibitor project, biochemical, triplicate; 7.6% of 4,700 active; AID 1259376, 2018; LysRS AlphaScreen counterscreen, signal interference; inhibition, % at 2.6 µM; shares compounds with MITF primary;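 active = inhibition above a cutoff derived from the DMSO control wells, cut at about 30% in these data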
* hit, by the source's call.

CC1(C)CC(=O)C(/C=N/Nc2n[nH]c(=O)[nH]c2=O)=C(O)C1 was read as MITF primary 94.8*, TEAD-YAP inh -15.4, GPR151 ag -0.9, FBW7 activator -0.7, MITF inh conf 34.1* and AS interf ctr 97.6*.
Screening O=C(c1ccc(Cn2ccnc2)cc1)N1CCN(Cc2nc3ccccc3[nH]2)CC1 returned MITF primary 87.3*, TEAD-YAP inh -2.6, GPR151 ag -0.5, FBW7 activator -0.5, MITF inh conf 4.2 and AS interf ctr 13.7.
Screening O=C(CN1CCCCCC1)NC(c1ccccc1)c1ccccc1 returned MITF primary 54.2*, TEAD-YAP inh -2.1, GPR151 ag -0.4, FBW7 activator 0.2, MITF inh conf 12.2 and AS interf ctr 22.5.
For COc1cccc(CN2CCN(C(=O)c3cccc(F)c3)CC2)c1 the results were MITF primary 43.6, TEAD-YAP inh 9.8, GPR151 ag 1.3 and FBW7 activator 0.1.
Screening CN(C)c1cccc(Nc2nc3ncnc(NCCCN4CCCC4=O)c3[nH]2)c1 returned MITF primary 52.7*, TEAD-YAP inh -2.8, GPR151 ag 1.8, FBW7 activator -0.2, MITF inh conf 4.3 and AS interf ctr 15.2.
Screening COc1ccc(C)cc1Nc1cnn(C23CC4CC(CC(C4)C2)C3)c(=O)c1Cl returned MITF primary 4.2, TEAD-YAP inh 10.2, GPR151 ag 1.7 and FBW7 activator -0.5.
CCOc1ccc(CC(=O)Nc2ccccc2)cc1OCC was read as MITF primary -6.6, TEAD-YAP inh -11.6, GPR151 ag -0.8 and FBW7 activator -0.1.
`CCOc1cc(/C=N/N=C2\NC(=O)C(CC(=O)O)S2)ccc1OCc1ccc(F)cc1` (stereo not drawn) gave MITF primary 13.0, TEAD-YAP inh 8.4, GPR151 ag -1.1 and FBW7 activator 0.0.
N#CSc1ccc(NC(=O)c2ccccc2F)c(Cl)c1 was read as MITF primary 0.1, TEAD-YAP inh -35.1, GPR151 ag -0.8 and FBW7 activator -0.1.
For O=C(/C=C/c1ccccc1)NCc1ccc(Cl)cc1 the results were MITF primary 52.0*, TEAD-YAP inh -2.3, GPR151 ag 0.1, FBW7 activator 0.2, MITF inh conf 3.9 and AS interf ctr -1.9.
COCCCNCCOCCOc1c(C)cc(C)cc1Cl was read as MITF primary 51.9*, TEAD-YAP inh 5.0, GPR151 ag -1.9, FBW7 activator 0.0, MITF inh conf 5.1 and AS interf ctr 11.4.
COc1cc2cc3c(N)c(C(=O)Nc4sc(C)c(C)c4C#N)sc3nc2cc1OC was read as MITF primary 62.3*, TEAD-YAP inh -0.5, GPR151 ag 1.2, FBW7 activator -0.2, MITF inh conf 70.1*, AS interf DR >6.48 and AS interf ctr 22.4.
O=C(COc1ccccc1C(=O)OC1CCCC1=O)Nc1cccc(C(F)(F)F)c1 (stereo not drawn) was read as MITF primary 62.5*, TEAD-YAP inh 5.7, GPR151 ag 1.7, FBW7 activator -0.2, MITF inh conf 72.5*, AS interf DR >6.77 and AS interf ctr 3.1.
COC(=O)Cn1c(=O)c2c(nc3n2CC(C)CN3c2cc(Cl)ccc2C)n(C)c1=O (stereo not drawn) was read as MITF primary -6.4, TEAD-YAP inh 0.9, GPR151 ag -0.4 and FBW7 activator 0.0.
CC(/C=N/NC(=O)CN1CCN(C)CC1)=C\c1ccccc1 was read as MITF primary 73.0*, TEAD-YAP inh 9.1, GPR151 ag 0.2, FBW7 activator 0.7, MITF inh conf 3.1 and AS interf ctr -5.0.
For CCS(=O)(=O)N1CCN(Cc2ccc(OC)c(OCc3ccccc3)c2)CC1 the results were MITF primary 37.0, TEAD-YAP inh 4.9, GPR151 ag 0.5 and FBW7 activator -0.1.
CC1(C)C(=O)Nc2ccccc2N1C(=O)CSc1nc(C2CC2)n(-c2ccccc2)n1 was read as MITF primary 9.1, TEAD-YAP inh 9.9, GPR151 ag -1.4 and FBW7 activator -0.5.
Screening COc1ccccc1NC(=O)Cn1ccn(-c2cccc(Cl)c2)c(=O)c1=O returned MITF primary -3.1, TEAD-YAP inh 2.5, GPR151 ag -2.1 and FBW7 activator 0.0.
`COc1ccc(OC)c(CN2CCN(Cc3cc(OC)c(OC)c(OC)c3)CC2)c1` gave MITF primary 68.3*, TEAD-YAP inh -10.5, GPR151 ag 0.8, FBW7 activator -0.1, MITF inh conf 9.0 and AS interf ctr 15.2.
`COc1ccc(CNc2nc(Nc3ccc(N4CCOCC4)cc3)nc3cc(OC)c(OC)cc23)cc1` gave MITF primary 7.5, TEAD-YAP inh -7.6, GPR151 ag -0.1 and FBW7 activator -0.1.
CCS(=O)(=O)N1CCN(C(C)CCc2ccccc2)CC1 (stereo not drawn) was read as MITF primary 51.1*, TEAD-YAP inh 18.4, GPR151 ag 0.7, FBW7 activator -0.2, MITF inh conf 6.0 and AS interf ctr 12.4.
Screening CCC1(C)Cc2c(sc3nn[nH]c(=O)c23)CO1 (stereo not drawn) returned MITF primary 94.3*, TEAD-YAP inh 3.4, GPR151 ag 0.9, FBW7 activator -0.1, MITF inh conf 5.2 and AS interf ctr 17.4.
For c1ccc(CCCN2CCN(Cc3cccnc3)CC2)cc1 the results were MITF primary 83.4*, TEAD-YAP inh -1.9, GPR151 ag -2.3, FBW7 activator 0.1, MITF inh conf 18.8 and AS interf ctr 19.4.
For COc1ccccc1OCCN1CCN(C)CC1 the results were MITF primary 72.6*, TEAD-YAP inh -6.0, GPR151 ag 0.6, FBW7 activator 0.0, MITF inh conf 5.4 and AS interf ctr 8.6.
Screening O=C(Nc1ccc(Cl)c(Cl)c1)c1ccc(F)c2ccccc12 returned MITF primary -8.1, TEAD-YAP inh -7.3, GPR151 ag -0.9 and FBW7 activator 0.1.
Screening COc1ccccc1N1CCN(C2CCCN(C3CCC3)C2)CC1 (stereo not drawn) returned MITF primary 11.6, TEAD-YAP inh -1.6, GPR151 ag 1.2 and FBW7 activator 0.0.
Screening CCN(O)C(=O)Nc1cccc(Cl)c1 returned MITF primary 70.4*, TEAD-YAP inh -6.3, GPR151 ag -0.2, FBW7 activator 0.1, MITF inh conf -6.8 and AS interf ctr -4.5.
`O=C(c1cccc(Cl)c1)N1CCN(C2CCCC2)CC1` gave MITF primary 52.7*, TEAD-YAP inh 0.1, GPR151 ag 0.9, FBW7 activator 0.0, MITF inh conf -3.4 and AS interf ctr -1.6.

Screens from PubChem.
